Laboratory results as given in PubChem BioAssay (NCATS).
Records with an inconclusive call do not appear. The source made the active and inactive calls. The call rests on the fitted dose curve; in most records, active means well fitted curve in the direction sought with a large enough effect; inconclusive means small, poorly fitted or top-dose-only effect, or another doubt; inactive means no such curve, though single readings can be large; an effect the other way counts as inactive or inconclusive.

Experiments:
[1] = qHTS assay for measurement of the activity of small molecule inhibitors on Zika virus induced Caspase-3 activity in human astrocytoma cells (AID 1224859)
Method in brief: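 Percent inhibition of virus-induced caspase-3/7 signal is calculated against uninfected and ZIKV-infected control cells. Cells are SNB-19, infected at 2 FFU/cell for 6 h after 1 h compound exposure.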

[2] = qHTS assay to identify small molecule inhibitors of chordoma cells - UCH-2 (AID 1259356); further: series mostly up to about 46 µM
[3] = P-glycoprotein substrates identified in KB-8-5-11 adenocarcinoma cell line, qHTS therapeutic library screen (AID 1346987); further: series mostly up to about 44 µM; nearly all actives have a fitted effect of over 65% in size
Method in brief: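 KB-8-5-11, a colchicine-selected P-gp-overexpressing KB-3-1 subline, was grown without colchicine for the assay. Cells were seeded at 500 cells/well, dosed in concentration-response and incubated 72 h at 37 degree C, 5% CO2. Viability was read by CellTiter-Glo luminescence.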

[4] = NS1 protein of Zika virus - qHTS assay to identify small molecule inhibitors in human HEK 293 cells (AID 1347053); further: series mostly up to about 46 µM; nearly all actives have a fitted effect of over 55% in size
Method in brief: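 HEK 293 cells pretreated with compound for 1 h, then infected with ZIKV MR766 (MOI 0.5) for 24 h at 37 C. NS1 detected by TR-FRET with two anti-NS1 antibodies; normalized to uninfected (0%) and infected (100%) wells.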

[5] = qHTS of pediatric cancer cell lines to identify multiple opportunities for drug repurposing: Primary screen for TC32 cells (AID 1347089); further: nearly all actives have a fitted effect of over 60% in size
Method in brief: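 In the primary qHTS, MIPE compounds were tested at 11 concentrations (0.78 nM to 46 µM) and NPC compounds at 8 (0.59 nM to 46 µM) on TC32 cells for 48 h. CellTiter-Glo luminescence gave viability.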

[6] = qHTS of pediatric cancer cell lines to identify multiple opportunities for drug repurposing: Primary screen for DAOY cells (AID 1347090); further: series mostly up to about 46 µM; nearly all actives have a fitted effect of over 55% in size
Method in brief: (§1)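 Viability measured as metabolically active cells via CellTiter-Glo luminescence following 48 hours of compound exposure, 11-point dilutions in confirmatory testing. 500-1,000 cells/well plated 5 hours before dosing; controls were DMSO and 2.3 µM bortezomib.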

[7] = qHTS of pediatric cancer cell lines to identify multiple opportunities for drug repurposing: Primary screen for SJ-GBM2 cells (AID 1347091)
Method in brief: as §1

[8] = qHTS of pediatric cancer cell lines to identify multiple opportunities for drug repurposing: Primary screen for A673 cells (AID 1347092); further: nearly all actives have a fitted effect of over 45% in size
Method in brief: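 48 h compound exposure, A673, 500-1,000 cells/well, 37 degrees C/5% CO2. MIPE: 11-point, 0.78 nM-46 µM; NPC: 8-point, 0.59 nM-46 µM (final). Readout CellTiter-Glo luminescence after 15 min RT.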

[9] = qHTS of pediatric cancer cell lines to identify multiple opportunities for drug repurposing: Primary screen for SK-N-MC cells (AID 1347093); further: series mostly up to about 46 µM
Method in brief: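 Metabolically active cells were quantified by ATP-dependent luminescence (CellTiter-Glo, 15 min at room temperature) following 48 h treatment. Cells had been plated at 500-1,000 per well and settled for 5 h beforehand.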

[10] = qHTS of pediatric cancer cell lines to identify multiple opportunities for drug repurposing: Primary screen for BT-37 cells (AID 1347094); further: series mostly up to about 57 µM
Method in brief: (§2)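 Primary screen of approved and investigational compounds on cells in growth media at 37 degrees C, 5% CO2. MIPE set at 11-point and NPC set at 8-point dilutions; viability scored by ATP-based luminescence at 48 hours.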

[11] = qHTS of pediatric cancer cell lines to identify multiple opportunities for drug repurposing: Primary screen for NB-EBc1 cells (AID 1347095)
Method in brief: as §2

Measured: Potency

Cc1ccccc1OCC(O)CO (centres undefined)
inactive: all assays above

O=C(O)Cc1csc(-c2ccc(Cl)cc2)n1
not listed: [3]
inactive: all other assays above

Cc1c(-c2ccccc2)oc2c(C(=O)OCCN3CCCCC3)cccc2c1=O
inactive: all assays above

CCN(CC)CCNC(=O)COc1ccc(OC)cc1
inactive: all assays above

COc1ccc(C(=O)c2ccccc2)c(O)c1
inactive: all assays above
